The list is not random: actives were taken first. Their share in the collection is about 3.5%.
FBW7 activator – activators of human E3 ligase FBW7 | AlphaScreen FBW7–phospho-cyclin E peptide binding, activator screen | 650,000 tested, 0.13% active | Q969H0 | AID 1259310 | normalized activity (activation), % at 26.1 µM; in the data active = normalized activity above about 1.9%;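 also: purified mutant Fbw7 with reduced substrate affinity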
Target sequence (Q969H0 whole entry, looked up): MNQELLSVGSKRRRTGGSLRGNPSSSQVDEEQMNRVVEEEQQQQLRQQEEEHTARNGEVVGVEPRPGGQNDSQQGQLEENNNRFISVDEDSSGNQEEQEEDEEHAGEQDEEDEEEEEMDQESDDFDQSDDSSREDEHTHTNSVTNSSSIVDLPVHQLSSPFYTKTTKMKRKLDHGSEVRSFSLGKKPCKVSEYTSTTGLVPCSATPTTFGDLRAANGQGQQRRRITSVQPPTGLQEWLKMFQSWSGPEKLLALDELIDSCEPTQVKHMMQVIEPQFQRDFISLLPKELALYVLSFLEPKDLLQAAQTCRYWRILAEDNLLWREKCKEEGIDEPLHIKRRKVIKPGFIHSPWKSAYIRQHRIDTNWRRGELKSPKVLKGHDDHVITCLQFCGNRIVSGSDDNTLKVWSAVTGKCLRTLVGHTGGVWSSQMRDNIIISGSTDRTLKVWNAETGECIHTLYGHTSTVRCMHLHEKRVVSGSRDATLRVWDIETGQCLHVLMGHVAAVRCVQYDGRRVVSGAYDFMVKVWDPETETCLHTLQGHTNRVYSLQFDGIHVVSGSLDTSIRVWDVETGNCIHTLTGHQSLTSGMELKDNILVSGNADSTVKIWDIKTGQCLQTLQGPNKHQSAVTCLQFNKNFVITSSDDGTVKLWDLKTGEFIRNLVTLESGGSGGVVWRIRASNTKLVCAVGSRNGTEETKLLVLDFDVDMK
TEAD-YAP block – TEAD-YAP interaction inhibition | HEK-TIYL cells, TEAD-Gal4/YAP UAS-luciferase luminescence | AID 1259422 | inhibition, % at 9.12 µM | 640,000 tested, 1.4% active; in the data active = inhibition above about 32%;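 also: 0% = median of test compound wells and 100% = reference inhibitor wells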
MITF primary – human MITF inhibition, primary screen; 650,000 tested, 0.91% active; O75030; AlphaScreen MITF homodimerization, bead proximity signal; inhibition, % at 2.6 µM; AID 1259374; in the data active = inhibition above about 50%;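 also: 0% = vehicle wells with protein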
GPR151 ag – activators of human GPR151 | PathHunter beta-arrestin GPR151 cells, luminescence | AID 1508602 | 650,000 tested, 1% active | activation, % at 11.2 µM; in the data active = activation above about 4.9%;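 also: 0% = median of compound wells and 100% = cells with positive control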
MITF confirm – confirmation of human MITF inhibitors. shares compounds with MITF primary. AlphaScreen MITF homodimerization, biotin/His-MITF beads. inhibition, % at 2.6 µM. AID 1259372. 4,700 tested, 16% active;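 active = inhibition above a cutoff derived from the DMSO control wells, cut at about 28% in these data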;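 also: 0% = MITF dimer wells with DMSO only; inhibitors lower the bead chemiluminescence by keeping MITF from dimerizing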
AS interf DR – AlphaScreen optical interference, dose response counter-screen; shares compounds with MITF primary; AlphaScreen optical interference counterscreen, cell-free; IC50, µM; 480 tested, 6% active; AID 1259373; call rule not given here
AlphaScreen intf2 – AlphaScreen optical interference, counter-screen; shares compounds with MITF primary; LysRS AlphaScreen counterscreen, signal interference, triplicate; inhibition, % at 2.6 µM; 4,700 tested, 7.6% active; AID 1259376;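 active = inhibition above a cutoff derived from the DMSO control wells, cut at about 30% in these data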
The depositor's hits bear a star; · = no result given.

SMILES	FBW7 activator	TEAD-YAP block	MITF primary	GPR151 ag	MITF confirm	AlphaScreen intf2	others
CCOC(=O)C(C)Oc1cc2c(C(=O)OCCOC)c(C)oc2cc1Br (stereo not drawn)	1	-3	4	1	·	·
CCCC(=O)Nc1ccc(Nc2nc(C)cc(N3CCOCC3)n2)cc1	0	24	2	1	·	·
CCN1CCN(CC(=O)NCc2ccccc2OC)CC1	0	-6	99*	-1	3	13
CCOC(=O)C1CCN(C(=O)C2CCN(Cc3ccc(CC)cc3)CC2)CC1	0	13	61*	-2	7	16
Cc1sc2nc(CNCc3ccco3)[nH]c(=O)c2c1-c1ccccc1	0	5	58*	3	-1	5
COc1ccc(-n2c(/C=C/c3c(C)n(C)c4ccccc34)nc3ccccc3c2=O)cc1	1	1	0	1	·	·
NCC1OC(=O)C(Oc2ccccc2)=C1Br (stereo not drawn)	-1	15	59*	0	77*	-18	AS interf DR=>6.5
CC1=NN(c2nnc(C)c(=O)[nH]2)C(=O)C1	0	7	103*	-1	83*	100*
COc1ccc(CNc2ccc3ncc(-c4ccc(O)c(OC)c4)n3n2)cc1	0	1	14	0	·	·
COC(=O)CN(c1ccccn1)S(=O)(=O)c1ccccc1	0	4	61*	0	-6	-8
O=C(NCCCN1CCOCC1)c1cc2cc(Br)ccc2oc1=O	2	5	60*	0	8	18
Cc1ccccc1CN1CCCN(C)CC1	0	9	5	0	·	·
Cc1ccc(C(=O)Oc2coc(CSc3nc(C)cc(C)n3)cc2=O)cc1	0	-1	55*	-2	12	15
Cc1ccc(NC(=O)CS(=O)(=O)CC(=O)NC2=Cc3ccccc3C2=O)c(C)c1	0	3	3	0	·	·
CSc1ncc(Cl)c(C(=O)N(Cc2ccccc2)Cc2ccco2)n1	0	2	5	0	·	·
COc1cc(OC)c(OC)cc1CN1CCN(Cc2cccn2C)CC1	-1	-4	63*	-1	13	18
CCS(=O)(=O)N1CCN(Cc2cccc(Cl)c2)CC1	0	-9	59*	2	9	13
Nc1cc(-c2ccccc2)nc2ccccc12	0	13	3	-1	·	·
O=C(C1CCN(Cc2cccnc2)CC1)N1CCN(C/C=C/c2ccccc2)CC1	0	16	58*	1	9	9
CC(C(=O)NCC1CCCO1)C1Sc2ccccc2N(Cc2ccccc2Cl)C1=O (stereo not drawn)	0	1	12	1	·	·
N#Cc1ccccc1S(=O)(=O)N1CCN(CC(O)c2ccccc2)CC1 (stereo not drawn)	0	1	58*	-2	-11	-4
O=C(CN1CCN(c2ccccn2)CC1)N(Cc1ccccc1)Cc1ccccc1	0	-1	91*	1	10	13
NC1=NC2(CCCCC2)N=C(Nc2ccccc2)N1	0	-3	8	0	·	·
CCOC(=O)CSC1=Nc2ccccc2C2=NC(Cc3ccccc3)C(=O)N12 (stereo not drawn)	-1	-19	16	2	·	·
CN(C)C(=O)Cn1nc(-c2cccnc2)oc1=O	0	-2	0	0	·	·
COCCCNC(=S)NNC(=O)c1ccccn1	-1	12	114*	1	113*	100*
Cc1[nH]c(=O)[nH]c1C(=O)CCCCC(=O)OCC(=O)Nc1ccccc1[N+](=O)[O-]	-1	9	113*	0	115*	93*
CCn1c(SCC(=O)c2ccccc2)nnc1-c1ccccn1	-1	-58	6	0	·	·
CCCCN(CCCC)S(=O)(=O)c1ccc(C(=O)Nc2sc3c(c2C(=O)OCC)CCN(C(C)C)C3)cc1	0	8	-10	-1	·	·
COc1ccc(CC(=O)Nc2ccc([N+](=O)[O-])cc2Cl)cc1	0	5	10	0	·	·
